Source: PubChem BioAssay (NCI)
The panel holds about 83,000 compounds, 20% with a hit somewhere; the sample as a whole holds those more often.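 Interpretation: 100, growth as untreated; towards 0, rising growth inhibition; 0, no net growth; 0 to -100, cell death. Compounds scoring below 10 were considered active.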 The source made the active and inactive calls.

Columns and labels:
Assay in all cases: NCI-60 one-dose screen, 48 h (100 = growth as untreated, 0 = no growth, -100 = all killed)
NCI-H23 lung = settings: 10 µM
NCI-H522 lung = settings: 10 µM
K-562 leukemia = settings: 10 µM
MDA-MB-231 breast = settings: 10 µM
RXF 393 renal = settings: 10 µM
PC-3 prostate = settings: 10 µM
LOX IMVI melanoma = settings: 10 µM
MOLT-4 leukemia = settings: 10 µM
SR leukemia = settings: 10 µM
OVCAR-5 ovarian = settings: 10 µM
HS 578T breast = settings: 10 µM
T-47D breast = settings: 10 µM
SW-620 colon = settings: 10 µM
MDA-MB-468 breast = settings: 10 µM unless noted
NCI-H460 lung = settings: 10 µM
U251 CNS = settings: 10 µM
EKVX NSCLC = settings: 10 µM
CAKI-1 renal = settings: 10 µM

Measured: growth

C[C@H]1[C@@H](Oc2ccc(-c3cn(-c4ccnc5cc(Cl)ccc45)nn3)cc2)O[C@@H]2OC3(C)CC[C@H]4[C@H](C)CC[C@@H]1[C@@]24OO3
active: NCI-H522 lung 2.18%
inactive: NCI-H23 lung 28.4% | K-562 leukemia 22.2% | MDA-MB-231 breast 49.4% | RXF 393 renal 52.3% | PC-3 prostate 29.2% | LOX IMVI melanoma 10.9% | MOLT-4 leukemia 17.5% | SR leukemia 12.2% | OVCAR-5 ovarian 19.2% | HS 578T breast 32.5% | T-47D breast 25.6% | SW-620 colon 27% | MDA-MB-468 breast 36.9%

O=C(/C=C/c1cccc(Br)c1)c1nc2ccccc2n1Cc1ccc(Br)cc1
active: NCI-H23 lung -50.7% | NCI-H460 lung -40.3% | K-562 leukemia -2.19% | RXF 393 renal -81.2% | U251 CNS -83.3% | EKVX NSCLC -54.8% | MOLT-4 leukemia -6.66% | SR leukemia -12.4% | MDA-MB-468 breast -58.5%

COC(=O)C[C@](O)(CCCC(C)C)C(=O)O[C@H]1C(OC)=C[C@@]23CCCN2CCc2cc4c(cc2[C@@H]13)OCO4
active: NCI-H23 lung -25% | NCI-H460 lung -28.6% | NCI-H522 lung -59.4% | K-562 leukemia 3.55% | MDA-MB-231 breast 7.43% | RXF 393 renal -8.52% | PC-3 prostate 1.16% | LOX IMVI melanoma -66.6% | MOLT-4 leukemia 1.41% | SR leukemia -24.8% | OVCAR-5 ovarian 5.45% | HS 578T breast -4.94% | T-47D breast 2.21% | SW-620 colon -10.5% | MDA-MB-468 breast -27.4%
inactive: EKVX NSCLC 14.2%

O=C(/C=C/c1ccc(Cl)cc1Cl)c1nc2ccccc2n1Cc1ccc(F)cc1
active: MOLT-4 leukemia 4.16% | SR leukemia -1.72%
inactive: NCI-H23 lung 47.8% | K-562 leukemia 14.5% | RXF 393 renal 32.4% | EKVX NSCLC 35.6% | CAKI-1 renal 53.3% | T-47D breast 27.2% | MDA-MB-468 breast 12.3%
